# Measured values from PubChem BioAssay (NCI).
# Values joined by “and” are separate entries in the source; they are usually repeats but may differ in a detail not shown here. Identical values can stand only once. This is part of a sample that, as a whole, favours compounds with a hit. Of some 79,000 tested, about 15% had one in any assay. More than one record can exist for a structure, and the calls need not agree. Active and inactive are the calls of the source. No stated cut-off is given here; in the data, active means growth inhibition above about 70%; inactive means the rest.
# Legend:
# [1] = NCI Yeast Anticancer Drug Screen. Data for the rad52 strain (AID 147);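 further: 0% = growth of vehicle-treated control cultures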; details: S. cerevisiae rad52 mutant growth inhibition, stronger effect = higher value
# Outline: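 DNA repair-defective yeast; compound exposure; growth scored against vehicle controls.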
# [2] = NCI Yeast Anticancer Drug Screen. Data for the wt1 strain (AID 149);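 further: 0% = growth of vehicle-treated wt1 cultures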; details: S. cerevisiae wt1 strain (SPY 50644) growth inhibition, stronger effect = higher value
# Outline: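 Growth inhibition read against vehicle controls after compound exposure of the wt1 yeast strain.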
# [3] = NCI Yeast Anticancer Drug Screen. Data for the rad50EPP+ strain (AID 151);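 further: 0% = growth of vehicle-treated control cultures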; details: S. cerevisiae rad50 mutant strain, stronger effect = higher value
# Outline: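 rad50EPP+ yeast treated with test compounds. Readout: growth vs vehicle control.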
# [4] = NCI Yeast Anticancer Drug Screen. Data for the mgt1 strain (AID 153); details: S. cerevisiae mgt1 mutant growth inhibition, stronger effect = higher value
# Outline: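 Growth inhibition relative to vehicle controls was scored for the mgt1 yeast strain after compound exposure.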
# [5] = NCI Yeast Anticancer Drug Screen. Data for the rad50 strain (AID 155);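 further: 0% = growth of vehicle-only cultures of the same strain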; details: S. cerevisiae rad50 strain growth inhibition, stronger effect = higher value
# Outline: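 Readout: growth inhibition relative to vehicle-treated cultures. Compound exposure was carried out in a genetically defined yeast strain deficient in DNA damage repair.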
# [6] = NCI Yeast Anticancer Drug Screen. Data for the mec2-1 strain (AID 157); details: S. cerevisiae mec2-1 strain, stronger effect = higher value
# Outline: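 Growth inhibition is read against vehicle-treated controls after compound exposure of the mec2-1 yeast strain, which is defective in DNA damage repair or cell cycle control.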
# [7] = NCI Yeast Anticancer Drug Screen. Data for the rad14 strain (AID 159);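 further: 0% = growth of vehicle-treated control cultures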; details: S. cerevisiae rad14 strain growth inhibition, stronger effect = higher value
# Outline: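 Growth inhibition vs vehicle controls; genetically altered yeast strain (DNA damage repair defect) treated with test compounds.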
# [8] = NCI Yeast Anticancer Drug Screen. Data for the sgs1 mgt1 strain (AID 161);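 further: 0% = growth of cultures given vehicle only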; details: S. cerevisiae sgs1 mgt1 strain, stronger effect = higher value
# Outline: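 Yeast cells carrying a defined DNA-repair defect were exposed to test compounds. Growth inhibition was measured relative to vehicle-treated controls.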
# [9] = NCI Yeast Anticancer Drug Screen. Data for the CLN2oe strain (AID 163);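 further: 0% = growth of vehicle-only control cultures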; details: S. cerevisiae CLN2oe strain, stronger effect = higher value
# Outline: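 Compound-treated yeast; growth vs vehicle ctrl = % inhibition. Genetically altered strain (cell-cycle control).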
# [10] = NCI Yeast Anticancer Drug Screen. Data for the cln2 rad14 strain (AID 165);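 further: 0% = growth equal to vehicle treated cultures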; details: S. cerevisiae cln2 rad14 strain, stronger effect = higher value
# Outline: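 Growth inhibition, relative to vehicle-treated controls, is the read-out. The test organism is a yeast strain with defined genetic alterations, cln2 rad14.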
# [11] = NCI Yeast Anticancer Drug Screen. Data for the bub3 strain (AID 167); details: S. cerevisiae bub3 mutant strain, stronger effect = higher value
# Outline: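 Readout: yeast growth inhibition, expressed relative to vehicle-only wells. The test organism is a mutant strain from a panel with lesions in DNA repair or checkpoint genes.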
# [12] = NCI Yeast Anticancer Drug Screen. Data for the wt2 strain (AID 169);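 further: 0% = growth of vehicle-treated yeast cultures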; details: S. cerevisiae wt2 strain growth inhibition, stronger effect = higher value
# Outline: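 Compound exposure of yeast; growth compared with vehicle controls; inhibition reported.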
# [13] = NCI Yeast Anticancer Drug Screen. Data for the mlh1 strain (AID 171);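 further: 0% = growth of vehicle-treated control cultures of the same strain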; details: S. cerevisiae mlh1 strain growth inhibition, stronger effect = higher value
# Outline: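 Compounds are applied to a genetically altered yeast strain, and its growth is compared with that of vehicle-treated cultures to give percent inhibition.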
# [14] = NCI Yeast Anticancer Drug Screen. Data for the sgs1 strain (AID 173);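 further: 0% = growth of vehicle-only control cultures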; details: S. cerevisiae sgs1 mutant, stronger effect = higher value
# Outline: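 Compounds applied to genetically altered yeast; growth compared with vehicle-treated cultures to give % inhibition.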
# [15] = NCI Yeast Anticancer Drug Screen. Data for the mlh1 rad18 strain (AID 175); details: S. cerevisiae mlh1 rad18 strain growth inhibition, stronger effect = higher value
# Outline: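 Cells of a genetically altered yeast strain, deficient in DNA damage repair, were treated with compound. Their growth was then compared with that of vehicle-treated cultures to give inhibition.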
# [16] = NCI Yeast Anticancer Drug Screen. Data for the rad18 strain (AID 177); details: S. cerevisiae rad18 mutant growth inhibition, stronger effect = higher value
# Outline: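 Compounds are applied to a repair-deficient yeast strain, and growth is compared with that of vehicle-treated cultures to give percent inhibition.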
# [17] = at 5.0 µM (retest, dose inferred, filed as 0.5)
# [18] = at 50.0 µM (retest, dose inferred, filed as 5.0)
smiles,measurement,setting,value
CCCCOC(=O)Nc1ccc(C)c(NC(=O)OCCCC)c1,growth inhibition,[1]; at 1.2 µM,-4% (inactive)
same,growth inhibition,[1]; at 3.7 µM,-1% (inactive)
same,growth inhibition,[1]; at 11.0 µM,15% (inactive)
same,growth inhibition,[1]; at 33.0 µM,26% (inactive)
same,growth inhibition,[1]; at 100.0 µM,34% (inactive)
same,growth inhibition,[2]; at 1.2 µM,-6% (inactive)
same,growth inhibition,[2]; at 3.7 µM,-2% (inactive)
same,growth inhibition,[2]; at 11.0 µM,-7% (inactive)
same,growth inhibition,[2]; at 33.0 µM,46% (inactive)
same,growth inhibition,[2]; at 100.0 µM,12% (inactive)
same,growth inhibition,[3]; at 1.2 µM,2% (inactive)
same,growth inhibition,[3]; at 3.7 µM,5% (inactive)
same,growth inhibition,[3]; at 11.0 µM,27% (inactive)
same,growth inhibition,[3]; at 33.0 µM,36% (inactive)
same,growth inhibition,[3]; at 100.0 µM,44% (inactive)
same,growth inhibition,[4]; at 1.2 µM,-9% (inactive)
same,growth inhibition,[4]; at 3.7 µM,-8% (inactive)
same,growth inhibition,[4]; at 11.0 µM,-4% (inactive)
same,growth inhibition,[4]; at 33.0 µM,8% (inactive)
same,growth inhibition,[4]; at 100.0 µM,18% (inactive)
same,growth inhibition,[5]; at 1.2 µM,-5% (inactive)
same,growth inhibition,[5]; at 3.7 µM,-3% (inactive)
same,growth inhibition,[5]; [17],3% (inactive)
same,growth inhibition,[5]; at 11.0 µM,9% (inactive)
same,growth inhibition,[5]; at 33.0 µM,19% (inactive)
same,growth inhibition,[5]; [18],78% (active)
same,growth inhibition,[5]; at 50.0 µM,89.9% (active)
same,growth inhibition,[5]; at 100.0 µM,42% (inactive)
same,growth inhibition,[6]; at 1.2 µM,-6% (inactive)
same,growth inhibition,[6]; at 3.7 µM,-11% (inactive)
same,growth inhibition,[6]; [17],-2% (inactive)
same,growth inhibition,[6]; at 11.0 µM,-6% (inactive)
same,growth inhibition,[6]; at 33.0 µM,7% (inactive)
same,growth inhibition,[6]; [18],69% (inactive)
same,growth inhibition,[6]; at 50.0 µM,94.3% (active)
same,growth inhibition,[6]; at 100.0 µM,22% (inactive)
same,growth inhibition,[7]; at 1.2 µM,-3% (inactive)
same,growth inhibition,[7]; at 3.7 µM,-3% (inactive)
same,growth inhibition,[7]; at 11.0 µM,2% (inactive)
same,growth inhibition,[7]; at 33.0 µM,11% (inactive)
same,growth inhibition,[7]; at 100.0 µM,15% (inactive)
same,growth inhibition,[8]; [17],1% (inactive)
same,growth inhibition,[8]; [18],82% (active)
same,growth inhibition,[8]; at 50.0 µM,88.6% (active)
same,growth inhibition,[9]; at 1.2 µM,-11% (inactive)
same,growth inhibition,[9]; at 3.7 µM,-19% (inactive)
same,growth inhibition,[9]; at 11.0 µM,11% (inactive)
same,growth inhibition,[9]; at 33.0 µM,31% (inactive)
same,growth inhibition,[9]; at 100.0 µM,38% (inactive)
same,growth inhibition,[10]; [17],-4% (inactive)
same,growth inhibition,[10]; [18],79% (active)
same,growth inhibition,[10]; at 50.0 µM,91.9% (active)
same,growth inhibition,[11]; at 1.2 µM,-8% (inactive)
same,growth inhibition,[11]; at 3.7 µM,-9% (inactive)
same,growth inhibition,[11]; [17],-2% (inactive)
same,growth inhibition,[11]; at 11.0 µM,-8% (inactive)
same,growth inhibition,[11]; at 33.0 µM,3% (inactive)
same,growth inhibition,[11]; [18],72% (active)
same,growth inhibition,[11]; at 50.0 µM,94.5% (active)
same,growth inhibition,[11]; at 100.0 µM,8% (inactive)
same,growth inhibition,[12]; at 1.2 µM,-4% (inactive)
same,growth inhibition,[12]; at 3.7 µM,-4% (inactive)
same,growth inhibition,[12]; at 11.0 µM,6% (inactive)
same,growth inhibition,[12]; at 33.0 µM,52% (inactive)
same,growth inhibition,[12]; at 100.0 µM,29% (inactive)
same,growth inhibition,[13]; at 1.2 µM,-8% (inactive)
same,growth inhibition,[13]; at 3.7 µM,-6% (inactive)
same,growth inhibition,[13]; at 11.0 µM,1% (inactive)
same,growth inhibition,[13]; at 33.0 µM,17% (inactive)
same,growth inhibition,[13]; at 100.0 µM,36% (inactive)
same,growth inhibition,[14]; at 1.2 µM,-4% (inactive)
same,growth inhibition,[14]; at 3.7 µM,-5% (inactive)
same,growth inhibition,[14]; at 11.0 µM,8% (inactive)
same,growth inhibition,[14]; at 33.0 µM,47% (inactive)
same,growth inhibition,[14]; at 100.0 µM,72% (active)
same,growth inhibition,[15]; [17],-1% (inactive)
same,growth inhibition,[15]; [18],84% (active)
same,growth inhibition,[15]; at 50.0 µM,94.5% (active)
same,growth inhibition,[16]; at 1.2 µM,-5% (inactive)
same,growth inhibition,[16]; at 3.7 µM,-8% (inactive)
same,growth inhibition,[16]; at 11.0 µM,12% (inactive)
same,growth inhibition,[16]; at 33.0 µM,31% (inactive)
same,growth inhibition,[16]; at 100.0 µM,50% (inactive)
Cc1cc(N(CCOS(C)(=O)=O)CCOS(C)(=O)=O)ccc1C=Nc1ccc(-c2csc(-c3ccccc3)n2)c(Cl)c1,growth inhibition,[1]; at 1.2 µM,14% (inactive)
same,growth inhibition,[1]; at 3.7 µM,57% (inactive)
same,growth inhibition,[1]; at 11.0 µM,90% (active)
same,growth inhibition,[1]; at 33.0 µM,96% (active)
same,growth inhibition,[1]; at 100.0 µM,84% (active)
same,growth inhibition,[2]; at 1.2 µM,-26% (inactive)
same,growth inhibition,[2]; at 3.7 µM,-8% (inactive)
same,growth inhibition,[2]; at 11.0 µM,56% (inactive)
same,growth inhibition,[2]; at 33.0 µM,98% (active)
same,growth inhibition,[2]; at 100.0 µM,92% (active)
same,growth inhibition,[3]; at 1.2 µM,3% (inactive)
same,growth inhibition,[3]; at 3.7 µM,-1% (inactive)
same,growth inhibition,[3]; at 11.0 µM,13% (inactive)
same,growth inhibition,[3]; at 33.0 µM,62% (inactive)
same,growth inhibition,[3]; at 100.0 µM,85% (active)
same,growth inhibition,[4]; at 1.2 µM,13% (inactive)
same,growth inhibition,[4]; at 3.7 µM,43% (inactive)
same,growth inhibition,[4]; at 11.0 µM,81% (active)
same,growth inhibition,[4]; at 33.0 µM,98% (active)
same,growth inhibition,[4]; at 100.0 µM,92% (active)
same,growth inhibition,[5]; at 1.2 µM,2% (inactive)
same,growth inhibition,[5]; at 3.7 µM,28% (inactive)
same,growth inhibition,[5]; [17],53% (inactive) and 4% (inactive)
same,growth inhibition,[5]; at 11.0 µM,78% (active)
same,growth inhibition,[5]; at 33.0 µM,96% (active)
same,growth inhibition,[5]; [18],96% (active) and 94% (active)
same,growth inhibition,[5]; at 50.0 µM,93.2% (active)
same,growth inhibition,[5]; at 100.0 µM,91% (active)
same,growth inhibition,[6]; at 1.2 µM,-2% (inactive)
same,growth inhibition,[6]; at 3.7 µM,30% (inactive)
same,growth inhibition,[6]; [17],51% (inactive) and -1% (inactive)
same,growth inhibition,[6]; at 11.0 µM,85% (active)
same,growth inhibition,[6]; at 33.0 µM,97% (active)
same,growth inhibition,[6]; [18],97% (active)
same,growth inhibition,[6]; at 50.0 µM,97.1% (active)
same,growth inhibition,[6]; at 100.0 µM,92% (active)
same,growth inhibition,[7]; at 1.2 µM,4% (inactive)
same,growth inhibition,[7]; at 3.7 µM,53% (inactive)
same,growth inhibition,[7]; at 11.0 µM,91% (active)
same,growth inhibition,[7]; at 33.0 µM,97% (active)
same,growth inhibition,[7]; at 100.0 µM,91% (active)
same,growth inhibition,[8]; [17],20% (inactive) and 8% (inactive)
same,growth inhibition,[8]; [18],5% (inactive) and 97% (active)
same,growth inhibition,[8]; at 50.0 µM,82.8% (active) and 96.2% (active)
same,growth inhibition,[9]; at 1.2 µM,36% (inactive)
same,growth inhibition,[9]; at 3.7 µM,37% (inactive)
same,growth inhibition,[9]; at 11.0 µM,79% (active)
same,growth inhibition,[9]; at 33.0 µM,98% (active)
same,growth inhibition,[9]; at 100.0 µM,92% (active)
same,growth inhibition,[10]; [17],29% (inactive) and -6% (inactive)
same,growth inhibition,[10]; [18],-5% (inactive) and 95% (active)
same,growth inhibition,[10]; at 50.0 µM,82.8% (active) and 92.5% (active)
same,growth inhibition,[11]; at 1.2 µM,0% (inactive)
same,growth inhibition,[11]; at 3.7 µM,20% (inactive)
same,growth inhibition,[11]; [17],18% (inactive) and 0% (inactive)
same,growth inhibition,[11]; at 11.0 µM,76% (active)
same,growth inhibition,[11]; at 33.0 µM,97% (active)
same,growth inhibition,[11]; [18],-19% (inactive) and 95% (active)
same,growth inhibition,[11]; at 50.0 µM,81.4% (active) and 94% (active)
same,growth inhibition,[11]; at 100.0 µM,92% (active)
